From PubChem BioAssay
AmpC det inh = inhibitors of E. coli AmpC beta-lactamase with detergent. P00811. purified AmpC, nitrocefin hydrolysis with detergent. Potency, µM (series often up to 28.7 µM). 71,000 tested, 0.09% active. AID 584; active = well fitted curve in the direction sought with a large enough effect; inconclusive = small, poorly fitted or top-dose-only effect
Target sequence (P00811 whole entry, looked up): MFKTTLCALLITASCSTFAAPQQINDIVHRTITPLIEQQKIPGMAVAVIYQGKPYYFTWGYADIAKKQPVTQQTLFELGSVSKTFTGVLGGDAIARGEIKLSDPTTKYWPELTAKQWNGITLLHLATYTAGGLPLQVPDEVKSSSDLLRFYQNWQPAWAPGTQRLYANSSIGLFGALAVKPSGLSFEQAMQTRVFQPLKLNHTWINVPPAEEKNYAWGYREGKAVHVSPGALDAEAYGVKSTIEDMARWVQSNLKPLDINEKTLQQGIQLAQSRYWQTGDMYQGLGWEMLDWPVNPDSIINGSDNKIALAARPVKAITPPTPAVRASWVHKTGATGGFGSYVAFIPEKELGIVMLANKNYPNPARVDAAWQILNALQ
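E. coli AmpC (5.3 nM) in 20 mM phosphate pH 7.0 with 0.01% Triton X-100, preincubated 15 min RT with compound; nitrocefin (2 uL of 800 uM stock) hydrolysis followed by 480 nm absorbance every 20 s over 4 min.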
AmpC inh no det = AmpC beta-lactamase inhibition, detergent-free assay; Potency, µM (titrated, usually from 28.7 µM); 71,000 tested, 1.8% active; AmpC nitrocefin hydrolysis, absorbance 480 nm, no detergent; P00811
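AmpC, 20 mM phosphate pH 7.0; 15 min cpd preinc, RT; start with nitrocefin (800 uM stock); A480 kinetic read, 20 s intervals, 4 min. No-enzyme wells = negative control.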
Prx2 Sm inh = inhibitors of Schistosoma mansoni peroxiredoxin 2 | S. mansoni Prx2 activity coupled to TGR/GSH (TGR is thioredoxin glutathione reductase), NADPH fluorescence loss, qHTS | Potency, µM | 65,000 tested, 0.07% active | AID 448
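Purified S. mansoni TGR and Prx2 in pH 7.4 phosphate buffer with EDTA and Tween-20 were preincubated with compounds for 15 min. Further NADPH/GSH was added, then a 2.5 mM H2O2 aliquot initiated turnover, followed kinetically by NADPH fluorescence.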
Anthrax LT inh = blocks cellular internalization of anthrax lethal toxin. Cells, anthrax lethal toxin internalization, FRET ratio (460/530). Potency, µM (series often up to 40 µM), actives largely listed as inhibitors. 70,000 tested, 0.67% active. AID 912; also: nearly all actives have a fitted effect of over 50% in size
Hits are given with their value; – = inactive; ? = inconclusive; · = no result shown; ! = not active in a repeat; [ ] = remark or other dose. Sampled rows, rich in hits. Any-hit rate of the full collection: about 2.6%. Unless noted, calls follow the shape of the full dose curve.

SMILES	AmpC det inh	AmpC inh no det	Prx2 Sm inh	Anthrax LT inh
O=c1cc(-c2ccccc2)oc2c1ccc1ccccc12	–	–	–	25µM
Cc1c(Cc2ccccc2)c(=O)oc2cc(OCc3nn[nH]n3)ccc12	–	10µM[single pt active]	–	?
CCCC[C@@H]1C[C@H]1C(NC(=O)c1ccccc1)c1ccc(C(F)(F)F)cc1 (stereo partly specified)	–	?	–	?
CC(C)NC(=O)c1cc2c(-c3ccc(Cl)cc3)nn(C)c2s1	–	0.79µM[single pt active]	–	–
COc1ccc(CC(=O)Nc2cccc(-c3nnc(-c4ccccc4)o3)c2)cc1OC	–	–	–	10µM
O=C(c1nc2ccc([N+](=O)[O-])cc2[nH]c1=O)[C@@H](O)c1ccc2c(c1)OCO2	–[5.75 µM]	–[5.75 µM]	–	–[8 µM]
Cc1cccc(OCC(=O)NCc2ccncc2)c1C	–	3.2µM[single pt active]	–	–
CCOCC(=O)Nc1ccc2c(c1)OCCO2	–	–	–	–
NCCC[C@@H](CC(=O)N[C@@H]1CCNC[C@H]1C(=O)N[C@H](CC(=O)N[C@@H](CCC(=O)O)CC(=O)O)Cc1c[nH]c2ccccc12)NC(=O)C[C@H](Cc1c[nH]c2ccccc12)NC(=O)[C@@H]1CNCC[C@H]1N	–	–	–	–
CC1CCCCN1CCNC(=O)c1cnn2ccccc12 (stereo unspecified)	–	3.16µM[single pt active]	·	–
CCc1nc2ccccc2c(C(=O)OCC(=O)Nc2ccc(S(=O)(=O)N3CCOCC3)cc2)c1C	–	–	–	12.6µM
Cc1cccc(CCNC(=O)CN(C)S(=O)(=O)c2ccc3c(c2)c(=O)n(C)c(=O)n3C)c1	–	3.98µM[single pt active]	–	–
Cc1noc(/C=C/N(C)C)c1S(=O)(=O)N1CCc2ccccc21	–	4µM[single pt active]	–	?
Cc1nn2cc(-c3ccc(Cl)cc3)nc2s1	–	–	–	–
Cc1nnc(SCCc2ccccc2)[nH]c1=O	–	–	–	–
Fc1cccc(CSc2ncnc3c2ncn3[C@H]2CCCS2)c1	–[5.75 µM]	–[5.75 µM]	–	–[8 µM]
Cc1nn(Cc2nc(-c3cccs3)no2)c(C)c1Br	–	2.5µM[single pt active]	–	–
COc1ccc(S(=O)(=O)n2nc(OC(=O)c3ccc(C)cc3)cc2N)cc1	–	13µM	–	–
COc1ccc(-c2cc(C(F)(F)F)nc(S(=O)(=O)CCC(=O)N3CCOCC3)n2)cc1	–	–	–	?
Cc1ccc(C(=O)Cn2c3c(sc2=N)CCCC3)cc1	–	–	–	16µM
c1ccc(-c2ccc(N3CC4(CCNCC4)C3)cc2)cc1	–	–	–	12.6µM
Cc1ccc(-c2nc(CS(=O)CC(=O)NCCN3CCOCC3)c(C)o2)cc1 (stereo unspecified)	–	3.98µM[single pt active]	–	–
Cc1ccnc(SCC(=O)Nc2oc(-c3ccccc3)c(-c3ccccc3)c2C#N)n1	–	?	–	?
CCC1(CC)C(=O)NC(=NCCc2c[nH]c3ccccc23)NC1=O	–	–	–	?
CCOC(=O)N1CCN(c2c(N3CCC(N4CCCCC4)CC3)c(=O)c2=O)CC1	–	4µM[single pt active]	–	–
SMILES	AmpC det inh	AmpC inh no det	Prx2 Sm inh	Anthrax LT inh
CCC(C)C(=O)Nc1nc2c(s1)C(=O)CC(C)(C)C2 (stereo unspecified)	–	3.98µM[single pt active]	–	–
O=C(Nc1ccc(Cc2ccncc2)cc1)c1ccc(Br)o1	–	–	–	–
Cc1ccc(C)c(NC(=O)c2nnn(Cc3ccccc3)c2N)c1	–	–	–	–
COc1ccc(C(=O)Nc2ccc(Cl)cc2C(=O)NCc2ccco2)cc1OC	–	–	·	7.9µM
Cc1cc(CN2CCN(CCC#N)CC2)c(O)c(C2(C)CCCCC2)c1	–	–	–	13µM
CC(=O)OC[C@@H]1O[C@@H](O/N=C2/C[C@@H](O)[C@@H](O)[C@@H]3[C@@H]4C(=O)N(C[C@@H]5CCCO5)C(=O)[C@H]4CC[C@@H]23)[C@H](OC(C)=O)[C@H](OC(C)=O)[C@@H]1OC(C)=O	·	·	·	–[8 µM]
O=C(Cn1c(C(=O)N2CCc3ccccc3C2)cc2sccc21)c1ccccc1	–	15.8µM[single pt active]	–	?
CC(=O)c1cccc(NC(=O)CC2Oc3ccc(C)cc3NC2=O)c1 (stereo unspecified)	–	4µM[single pt active]	–	–
CC1(C)Cc2c(sc3nc(SCC(=O)N4CCOCC4)nc(N)c23)CO1	–	–	–	7.9µM
CCOC(=O)CCc1c(C)n(CC)c2ncnn2c1=O	–	3.98µM[single pt active]	–	–
CC(=O)N1CCN(c2ccc(NC(=O)c3ccc(C(C)(C)C)cc3)cc2)CC1	–	–	–	10µM
COc1cc([C@@H]2Oc3cc([C@H]4Oc5cc(O)cc(O)c5C(=O)[C@H]4O)ccc3O[C@H]2CO)ccc1O	–	–	–	?
Cn1c(C(=O)NCCN2CCc3ccccc3C2)cc2c(=O)n(C)c3ccccc3c21	–	–	–	7.94µM
O=c1[nH]c(SCc2cccc([N+](=O)[O-])c2)nc2nc[nH]c12	–[5.75 µM]	–[5.75 µM]	–	–[8 µM]
c1ccc(CN2CCN(CCCNc3ccc4nnc(-c5ccccc5)n4n3)CC2)cc1	–	–	–	?
CC(C)CO/N=C1/C[C@@H](O)[C@@H](O)[C@@H]2[C@@H]3C(=O)N(c4cccc(Oc5ccccc5)c4)C(=O)[C@H]3CC[C@H]12	·	·	·	–[8 µM]
CC(=O)NCCNc1ncnc2ccc(-c3ccc(C(=O)N(C)C)cc3)cc12	–	–	–	–
CCCn1c(OC)nc2c1c(=O)n(C)c(=O)n2C	–	3.98µM[single pt active]	–	–
Oc1ccc2ccccc2c1CN(Cc1c(O)ccc2ccccc12)C1CCCCC1	–[5.75 µM]	–[5.75 µM]	–	–[8 µM]
O=S(=O)(c1ccccc1)N1CCC2(CCN(Cc3nccs3)CC2)CC1	–	–	–	–
Clc1ccc(/C=C\c2nc(Cl)c(-c3ccc(Cl)cc3)c(Cl)n2)cc1	–[5.75 µM]	–[5.75 µM]	–	?
CCOC(=O)N1CCN(c2c(NCCN3CCCCC3CC)c(=O)c2=O)CC1 (stereo unspecified)	–	4µM[single pt active]	–	–
CC(C)N(Cc1nc(-c2ccccc2)no1)C(=O)CN(C)S(=O)(=O)c1ccccc1	–	–	–	–
Cc1ccccc1N1C(=O)c2sc3nc4c(c(=O)n3c2C1=O)CCC4	–	–	·	12.6µM
Cn1c(C(=O)NCCN2CCN(c3ccccc3F)CC2)cc2c(=O)n(C)c3ccccc3c21	–	3.98µM[single pt active]	–	–
SMILES	AmpC det inh	AmpC inh no det	Prx2 Sm inh	Anthrax LT inh
N#Cc1c(N2CCCC2)nc(N)c2c(N)nc(N3CCCC3)cc12	–	–	–	–
CCN1C(=O)c2cccc3cccc1c23	–	–	3.9	?
Cn1c(C(=O)NCCc2c[nH]c3ccccc23)cc2sccc21	–	–	–	?
Cc1cc(N=Cc2c(O)n(-c3ccc4c(c3)OCO4)c(=O)c3ccccc23)ccn1	–	–	–	7.94µM
CC(C)NC(=O)N1CCCC2(CCN(C(=O)c3csnn3)CC2)C1	–	–	–	–
COc1ccc(-c2nc(NC(=O)c3cc(C(C)(C)C)nn3C)sc2C)cc1	–	–	–	5µM
O=C(C1CCC(CNc2c(N3CCCCC3)c(=O)c2=O)CC1)N1CCN(c2ccccn2)CC1 (stereo unspecified)	–	3.98µM[single pt active]	–	–
CON(C)C(=O)c1nnc2c(n1)[nH]c1ccccc12	·	·	·	–[1.6 µM]
COc1cc(/C=C\C(=O)N2CCCCC2=O)cc(OC)c1OC	–	–	·	?
Nc1ncnc2c1ncn2[C@H]1O[C@@H](C(=O)O)[C@@H](O)[C@H]1O	–[5.75 µM]	–[5.75 µM]	–	–[8 µM]
Cc1ccc2c(c1)NC(=O)C(CC(=O)NCCCN1CCN(C3CCCCC3)CC1)O2 (stereo unspecified)	–	–	–	–
CC1C(=O)CC(c2ccccc2)N(C)C1c1ccccc1 (stereo unspecified)	–	3.98µM[single pt active]	–	?
